Source: PubChem BioAssay
Only some compounds are listed: those with a hit (about 9.5% of all), similar ones and a draw of the others.
ALDH1A1 inh = qHTS Assay for Inhibitors of Aldehyde Dehydrogenase 1 (ALDH1A1); Aldehyde dehydrogenase 1A1 (Homo sapiens), P00352; hit rate 7.3% among 220,000; AID 1030, 2008; Purified ALDH1A1, NADH fluorescence, propionaldehyde substrate; Potency, µM (series often up to 75.3 µM), for the others: top-dose activity, negative = inhibition, actives largely listed as inhibitors; active = well fitted inhibition curve with a large enough effect, not every such curve was filed as active; inconclusive = small, poorly fitted or top-dose-only effect, or another doubt; inactive = no such curve, though single readings can be large or run the other way;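 also: plate controls were no enzyme wells and a reference inhibitor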
HPGD block = qHTS Assay for Inhibitors of HPGD (15-Hydroxyprostaglandin Dehydrogenase). 15-hydroxyprostaglandin dehydrogenase [NAD(+)] (Homo sapiens), P15428. purified HPGD, NADH fluorescence kinetic, PGE2 substrate. Potency, µM, for inactives: at the highest dose activity change, negative = inhibition, most hits filed as inhibitors. hit rate 4.3% among 150,000; active = well fitted inhibition curve with a large enough effect, not every such curve was filed as active; inconclusive = small, poorly fitted or top-dose-only effect, or another doubt; inactive = no such curve, though single readings can be large or run the other way
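20 nM HPGD preincubated 15 min at room temperature with compound in 50 mM Tris-HCl pH 8, 0.01% Tween 20. Started with 1 mM NAD+ and 30 uM prostaglandin E2; NADH fluorescence (360/450 nm) read 5 times over 30-s intervals, last minus first.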
Tau FP inhib = qHTS for Inhibitors of Tau Fibril Formation, Fluorescence Polarization; Microtubule-associated protein tau (Homo sapiens), P10636; K18 P301L tau heparin fibrillization, Alexa594 FP, 6 h; Potency, µM (series often up to 57.7 µM), for inactives: top-dose activity, negative = inhibition, most hits filed as inhibitors; hit rate 0.39% among 280,000; also: nearly all actives have a fitted effect of over 55% in size
Target sequence (P10636 561-689 P618L limits assumed): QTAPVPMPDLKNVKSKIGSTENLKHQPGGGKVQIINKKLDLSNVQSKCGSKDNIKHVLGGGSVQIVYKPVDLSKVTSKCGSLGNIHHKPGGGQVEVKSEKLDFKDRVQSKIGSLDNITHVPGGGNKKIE
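Recombinant K18 P301L […], labeled with Alexa 594 at 0.24 uM over 15 uM unlabeled; heparin inducer 20 uM final; 37 C, 6 hr; FP endpoint.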
Tau fluor cs = Counterscreen qHTS for Inhibitors of Tau Fibril Formation, Fluorescence Polarization; tau K18 P301L Alexa594 fluorescence, heparin fibrillization; Potency, µM (top dose mostly 57.7 µM), inactives show top-dose activity change, negative = decrease; hit rate 0.93% among 280,000; AID 1463, 2008; also: nearly all actives have a fitted effect of over 55% in size
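Human tau K18 P301L (15 uM unlabeled, 0.24 uM Alexa 594-labeled) in 100 mM sodium acetate pH 7 with 20 uM heparin, 6 hr at 37 C. ThT 30 uM added, 1 hr ambient; Alexa 594 FP and total fluorescence read at 555/632 nm.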
Tau ThT inhib = qHTS for Inhibitors of Tau Fibril Formation, Thioflavin T Binding; recombinant tau K18 P301L, heparin-induced fibrillization, ThT fluorescence; hit rate 2.1% among 270,000; Microtubule-associated protein tau (Homo sapiens), P10636; Potency, µM (series often up to 57.4 µM), inactives show at the highest dose activity, negative = inhibition, usual class: inhibitors; AID 1460, 2008; also: nearly all actives have a fitted effect of over 55% in size
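ThT emission at 510 nm, taken 1 hr after adding 30 uM dye, quantifies aggregates formed when 20 uM heparin acts on human tau K18 P301L for 6 hr at 37 C.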
NPSR antag = qHTS Assay for Antagonists of the Neuropeptide S Receptor: cAMP Signal Transduction | Q6W5P4 | CHO-NPSR cells, cAMP TR-FRET, antagonist mode | Potency, µM (top dose mostly 38.3 µM), inactives show at the highest dose activity change, negative = inhibition, actives largely listed as inhibitors | hit rate 1% among 220,000 | AID 1461, 2008; also: nearly all actives have a fitted effect of over 50% in size
Target sequence (Q6W5P4 whole entry, looked up): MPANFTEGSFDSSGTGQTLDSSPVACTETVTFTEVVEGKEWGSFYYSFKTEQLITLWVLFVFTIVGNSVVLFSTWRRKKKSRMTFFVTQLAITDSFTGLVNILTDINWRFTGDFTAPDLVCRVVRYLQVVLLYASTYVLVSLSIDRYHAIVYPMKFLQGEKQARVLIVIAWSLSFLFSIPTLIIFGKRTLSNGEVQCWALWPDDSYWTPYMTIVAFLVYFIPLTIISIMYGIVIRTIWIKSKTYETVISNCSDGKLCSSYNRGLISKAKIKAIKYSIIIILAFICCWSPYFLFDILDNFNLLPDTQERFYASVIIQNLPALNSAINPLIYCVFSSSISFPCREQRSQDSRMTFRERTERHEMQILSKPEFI
Starred values were filed as active, the others as inactive; u = inconclusive; x = not tested or not shown; ! = not confirmed by another sample; [ ] = dose if it differs, or a comment. Unless noted, calls follow the shape of the dose curve; as a rule, active = well fitted curve in the direction sought with a large enough effect; inconclusive = small, poorly fitted or top-dose-only effect, or another doubt; inactive = no such curve, though single readings can be large; an effect the other way counts as inactive or inconclusive. Unless noted, % is scaled to controls: 0 for no effect and ±100 for the full control effect; potency is read from the fitted curve at half-maximal effect.

SMILES | ALDH1A1 inh | HPGD block | Tau FP inhib | Tau fluor cs | Tau ThT inhib | NPSR antag
Cc1cc(C)cc(-c2cc3c(c(-c4c(O)c(-c5cc(C)cc(C)c5)cc5c4CCCC5)c2O)CCCC3)c1 | 13% | -4% | -3% | -3% | 0% | x
COc1ccc(/C(O)=C2\C(=O)C(=O)N(c3cc(C)on3)C2c2ccccc2OC)cc1 (stereo not drawn) | 22µM* | -24% | -5% | -7% | -15% | 2%[46.1 µM]
COc1ccc(/C=C\C(=O)Nc2ccccc2C(=O)O)cc1OC | u | u | 4% | -2% | 8% | x
Cc1ccc(-n2nc(CO)c(C(=O)NCCCCc3ccccc3)n2)cc1C | x | x | -5% | 2% | -1% | x
COc1ccccc1N(CC(=O)N/N=C/c1ccc(OCC(=O)NCc2ccco2)cc1)S(=O)(=O)c1ccc(C)cc1 | -10% | 16µM* | 2% | -23% | 12% | -20%[46.1 µM]
CC(C)CNC(=O)CC(=O)N/N=C/c1ccc(Br)cc1 | 0.89µM* | 16µM* | u | 9% | 9% | u
O=C(COC(=O)c1ccc2c(c1Cl)C(=O)c1ccccc1C2=O)NC1CCCCC1 | -8% | 6.3µM* | 1% | -27% | -17% | -29%
O=C(O)CCC(=O)NCC(=O)c1ccc(F)cc1 | x | x | -2% | -2% | -1% | -31%
COc1ccccc1CN1CCN(C(=O)c2ccncc2)CC1 | u | -8% | -5% | -7% | -6% | 2%[46.1 µM]
O=C1N/C(=C\c2nc3ccccc3s2)c2ccccc21 | 5% | x | -1% | -15% | u | 6%
COc1ccc(C(=O)N2CCC[C@@]3(CCN(Cc4ccncc4)C3)C2)cc1 | 28µM* | 35µM* | x | x | x | x
COc1ccc(C(C)=O)cc1CSc1nc(Nc2ccc(F)c(F)c2)c2ccccc2n1 | x | x | 1% | -14% | 8% | x
CCOc1ccc(NC(=O)NC(C)c2c(-n3cccc3)sc3c2CCN(CC)C3)cc1 (stereo not drawn) | x | x | 12% | u | -13% | x
COc1cc(C(=S)N2CCCC2)cc(OC)c1OS(=O)(=O)c1ccc(NC(C)=O)cc1 | u | 22µM* | -12% | -5% | 8% | 1%
COc1ccc(Nc2sc(C(=O)c3ccc(Cl)cc3)c(N)c2C(=O)Nc2ccccc2OC)cc1 | -8% | -11% | -2% | u | 22µM* | -26%[46.1 µM]
COc1ccc(-c2cc(C(F)(F)F)nc(SCC(=O)NC(C)c3ccccc3)n2)cc1 (stereo not drawn) | x | x | u | -14% | -5% | x
COCCCNC(=O)CCc1c(C)nc2cc(-c3ccc(Cl)cc3)nn2c1C | x | x | -1% | -9% | -8% | x
CCOC(=O)c1c(NC(=O)CS(=O)(=O)c2ccc(Cl)cc2)sc2c1CCCC2 | x | x | -11% | -6% | -8% | x
COc1ccc(CC(=O)Nc2nc(-c3cccnc3)cs2)cc1 | -8% | -14% | -15% | -15% | u | 0%
CC1CCCN(C(=O)CSc2cnc3ccccc3n2)C1 (stereo not drawn) | 28µM* | 4.5µM* | 6% | -2% | -8% | u
Cn1cccc1C(=O)N1CCC2(CCCN(c3ccccn3)C2)CC1 | u | -26% | x | x | x | x
CC(C)Cn1c(N)c(C(=O)COC(=O)c2cc(F)cc(F)c2)c(=O)n(C)c1=O | 4% | x | -4% | -15% | -1% | -21%
COc1ccc(OCC(=O)Nc2cccc(-c3nc4ccccc4s3)c2C)cc1 | x | x | 3% | -11% | u | x
O=[N+]([O-])c1cc(Br)c(O)c(C=Nc2ccc(N3CCOCC3)cc2)c1 | 2% | x | 2% | 5% | 10% | -22%
O=C(NC1CCCCCCC1)c1ccc2c(c1)OCO2 | -1% | 16µM* | -1% | 1% | -5% | -2%[46.1 µM]
SMILES | ALDH1A1 inh | HPGD block | Tau FP inhib | Tau fluor cs | Tau ThT inhib | NPSR antag
O=S(=O)(c1ccc2ccccc2c1)N(CC(O)CN1CCOCC1)c1ccccc1 (stereo not drawn) | -9% | -6% | 0% | -14% | -11% | -13%[46.1 µM]
O=C1c2ccccc2CN1CCSC(=S)N1CCSCC1 | 10µM* | x | -4% | -9% | -16% | -15%
O=C1SCC(c2ccc(Cl)cc2Cl)=NN1Cc1nnc(-c2ccccc2)o1 | -7% | 32µM* | 2% | -11% | -2% | 6%
COc1ccc(OC2C(O)COC2/C=C/C#Cc2ccccc2)cc1 (stereo not drawn) | u | x | -8%[11.6 µM] | -10%[11.6 µM] | u | x
COc1cccc(N2C(=O)CC(N3CCC(c4nc5ccccc5[nH]4)CC3)C2=O)c1 (stereo not drawn) | 32µM* | -14% | 3% | -8% | -12% | 1%[46.1 µM]
CC(=O)Nc1ccc(N=Nc2ccccc2)cc1 | 5% | -11% | 0% | -6% | 13µM* | -3%
Cn1cc([N+](=O)[O-])c(C(=O)NCc2cc3cc(Cl)ccc3[nH]2)n1 | -2% | 4% | 13% | -2% | -5% | -3%
COc1cc(OC)cc(C(=O)NC(=S)Nc2ccc3c4c(cccc24)CC3)c1 | 7.9µM* | -13% | -13% | u | u | -20%[46.1 µM]
CC(=O)N[C@@H](C(=O)O)C(C)(C)SN=O | -12% | -15% | u | -20% | 28µM* | x
COC(=O)c1sccc1S(=O)(=O)N(CC(=O)NCc1ccccc1)c1ccccc1 | x | x | 3% | -2% | 1% | x
Cc1ccc(-c2nc(C)c(CCNC(=O)C(=O)Nc3cc(C)ccc3C)s2)cc1 | x | x | -10% | -12% | u | x
COc1ccc2c(c1)CCc1sc(NC(=O)c3ccc(Cl)cc3)nc1-2 | x | x | u | 8.9µM*[quencher] | 11µM* | x
COc1ccc(C(=O)N2CCN(Cc3ccc4c(c3)OCO4)CC2)cc1[N+](=O)[O-] | 1.6µM* | x | -3% | -11% | -8% | 11%
CC(=O)NCc1ccc(C(=O)CCl)cc1 | 0.35µM* | x | -6% | -7% | u | -15%
CCOc1cc(CN2CCCC(CNC(=O)c3ccc(F)cc3)C2)ccc1OC (stereo not drawn) | x | x | 0% | -4% | -3% | -2%
